PubChem BioAssay (NCI)
The panel holds about 79,000 compounds, 15% with a hit somewhere; the sample as a whole holds those more often. Values without a mark were called inactive. Calls of active or inactive are those of the source. Cut-off read from the data, not from the text of the source: active = growth inhibition above about 70%; inactive = the rest.

Experiment: NCI Yeast Anticancer Drug Screen. Data for the rad14 strain (AID 159);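 note: 0% = growth of vehicle-treated control cultures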
Conditions: S. cerevisiae rad14 strain growth inhibition, hits give high values
Procedure: Growth inhibition of yeast strains with defined genetic alterations is measured as a screen for potential anti-cancer activity. Selected strains with alterations in DNA damage repair or cell cycle control were exposed to compounds and growth inhibition was measured relative to vehicle treated controls. The strain used in this assay is rad14

Which results are given for `CCCCCCCCCCCCCCN`?
growth inhibition (at 1.2 µM): 20%; growth inhibition (at 3.7 µM): 20%; growth inhibition (at 11.0 µM): 14%; growth inhibition (at 33.0 µM): 15%; growth inhibition (at 100.0 µM): 99% (active)

With `Cc1ccc(Nc2n[nH]c(=S)s2)c(C)c1` as the molecule, how does the growth inhibition (at 1.2 µM) read?
The growth inhibition was -45%.

What about the growth inhibition (at 3.7 µM) of the same molecule?
Its growth inhibition is -33%.

And the growth inhibition (at 11.0 µM)?
The growth inhibition was -41%.

What about the growth inhibition (at 33.0 µM) of the same molecule?
Its growth inhibition is 37%.

And the growth inhibition (at 100.0 µM)?
The growth inhibition was 91% (active).

What does the source list for `O=C1C(/C=C/c2ccc(Cl)cc2)=NNC2N1N=C1NC(=O)C3(NN12)c1ccccc1-c1ccccc13` (stereo not given)?
growth inhibition (at 1.2 µM): -1%; growth inhibition (at 3.7 µM): -2%; growth inhibition (at 11.0 µM): -1%; growth inhibition (at 33.0 µM): 0%; growth inhibition (at 100.0 µM): 5%

Which growth inhibition (at 1.2 µM) does the source give for `CS(=O)(=O)O.[Ag]` here?
Its growth inhibition is 59%.

And the growth inhibition (at 3.7 µM)?
The growth inhibition was 99% (active).

What about the growth inhibition (at 11.0 µM) of the same molecule?
Its growth inhibition is 98% (active).

And the growth inhibition (at 33.0 µM)?
The growth inhibition was 98% (active).

What about the growth inhibition (at 100.0 µM) of the same molecule?
Its growth inhibition is 97% (active).

Which growth inhibition (at 1.2 µM) does the source give for `O=C(Oc1ccc([N+](=O)[O-])cc1)c1ccc([N+](=O)[O-])cc1` here?
The growth inhibition was 7%.

And the growth inhibition (at 3.7 µM)?
Its growth inhibition is 5%.

What about the growth inhibition (at 11.0 µM) of the same molecule?
The growth inhibition was 3%.

What about the growth inhibition (at 33.0 µM) of the same molecule?
Its growth inhibition is 19%.

And the growth inhibition (at 100.0 µM)?
Its growth inhibition is 41%.

Which growth inhibition (at 1.2 µM) does the source give for `CCOc1ccc(N)c(S)c1` here?
The growth inhibition was -2%.

What about the growth inhibition (at 3.7 µM) of the same molecule?
Its growth inhibition is -7%.

What about the growth inhibition (at 11.0 µM) of the same molecule?
The growth inhibition was 1%.

What about the growth inhibition (at 33.0 µM) of the same molecule?
The growth inhibition was 54%.

What about the growth inhibition (at 100.0 µM) of the same molecule?
The growth inhibition was 98% (active).

Which growth inhibition (at 1.2 µM) does the source give for `OB(O)c1ccccc1C#Cc1ccccc1` here?
Its growth inhibition is 2%.

What about the growth inhibition (at 3.7 µM) of the same molecule?
Its growth inhibition is 2%.

What about the growth inhibition (at 11.0 µM) of the same molecule?
The growth inhibition was 12%.

What about the growth inhibition (at 33.0 µM) of the same molecule?
Its growth inhibition is 27%.

What about the growth inhibition (at 100.0 µM) of the same molecule?
Its growth inhibition is 37%.

Which growth inhibition (at 1.2 µM) does the source give for `C1=CCN([B-](c2ccccc2)[C+]2CCCCC2)C=C1` here?
Its growth inhibition is -1%.

And the growth inhibition (at 3.7 µM)?
Its growth inhibition is -2%.

And the growth inhibition (at 11.0 µM)?
Its growth inhibition is 1%.

What about the growth inhibition (at 33.0 µM) of the same molecule?
Its growth inhibition is 28%.

What about the growth inhibition (at 100.0 µM) of the same molecule?
Its growth inhibition is 99% (active).
